In PubChem BioAssay AID720633 (The Scripps Research Institute Molecular Screening Center, 2013) one finds inhibition data, which are given here for seven compounds.

For the test, the target named is Fibrinogen beta chain (Homo sapiens) (UniProt P02675). Description: fibrin DD(E) probe displacement, second cyclic peptide – biochemical, fluorescence polarization, human fibrin, counter-screen for fibrin DD(E)-Tn7 binding project, confirmation (AID 720633).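 Note: 0% = median of compound sample wells and 100% = excess unlabeled Aha-Tn7 peptide.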 To be noted: TRITC-Tn7 probe displacement, at 8.3 µM, active compounds read high. In general terms: Polarisation of emitted light reports the rotation of a fluorescent probe.

The list shows a part of the results. Values without a mark were called inactive.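 Rule for the calls: active = inhibition above the cutoff, the mean of compounds lying between the control bounds plus 3 SD of those compounds (cut at about 17% in these data); inactive = the rest.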

Sequence of Fibrinogen beta chain (Homo sapiens) (P02675 whole entry, looked up): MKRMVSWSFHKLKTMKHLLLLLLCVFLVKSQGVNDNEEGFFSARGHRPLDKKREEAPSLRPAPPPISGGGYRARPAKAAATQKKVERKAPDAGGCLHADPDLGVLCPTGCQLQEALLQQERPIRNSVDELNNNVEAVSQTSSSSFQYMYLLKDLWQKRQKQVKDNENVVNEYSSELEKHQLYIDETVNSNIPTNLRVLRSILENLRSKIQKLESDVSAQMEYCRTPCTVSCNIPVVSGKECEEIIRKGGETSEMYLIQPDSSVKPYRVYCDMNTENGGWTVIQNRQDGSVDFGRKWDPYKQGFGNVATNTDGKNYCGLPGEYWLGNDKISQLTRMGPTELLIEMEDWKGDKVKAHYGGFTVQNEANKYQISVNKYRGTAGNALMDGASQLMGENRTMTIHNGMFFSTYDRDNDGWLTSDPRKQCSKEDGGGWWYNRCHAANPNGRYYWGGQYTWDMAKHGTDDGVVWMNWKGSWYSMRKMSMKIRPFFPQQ

`COc1ccc(S(=O)(=O)c2c[nH]c(=S)[nH]c2=O)cc1Cl`: the inhibition was -4.35%.

In the case of `Cc1nn(C)cc1N1C(=O)c2cccc3c(N)ccc(c23)C1=O`, the inhibition is 1.67%.

Turning to `CCOc1ccc(Nc2oc(Cc3ccccc3)nc2C#N)cc1`, the inhibition was -10.1%.

As to `COc1cc(C(=S)N2CCOCC2)ccc1O`, the inhibition is 6.48%.

In the case of `Cn1c(CC(=O)NNC(=O)c2ccccc2F)nc2ccccc21`, the inhibition was -5.95%.

For `Cc1cc2nc3c(=O)[nH]c(=O)nc-3n(C[C@H](O)[C@H](O)[C@H](O)CO)c2cc1C`, the inhibition was 12.4%.

Consider `O=C(COC(=O)/C=C/c1ccc(OC(F)F)cc1)NC1CCCCC1`, for which the inhibition was 6.67%.

For orientation: inhibition means the relative decrease from the control value, in per cent.
